The source made the active and inactive calls. How the source made its calls: active means hit-call score of the fitted dose curve at least 0.9, where 1 is the maximum; inactive means score below 0.9.
Assays:
Settings in all cases: mRNA level, 48 h; actives raise or lower the signal
[1] = read-out: Glutamate-cysteine ligase catalytic (GCLC), GCLC (gene 2729); experiment: LTEA_HepaRG_GCLC: Life Technologies and Expression Analysis (LTEA) Assay for Glutamate-cysteine ligase catalytic (GCLC) using HepaRG (AID 2283498)
Procedure, shortened: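 HepaRG, 48 h exposure, 8-pt half-log series from 100 uM, 0.5% DMSO vehicle; TaqMan qRT-PCR for GCLC mRNA, housekeeping-normalized; bidirectional curve fit vs DMSO baseline.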

[2] = read-out: growth arrest and DNA damage 45 (GADD45G), GADD45G (gene 10912); experiment: LTEA_HepaRG_GADD45G: Life Technologies and Expression Analysis (LTEA) Assay for growth arrest and DNA damage 45 (GADD45G) using HepaRG (AID 2283499)
Procedure, shortened: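 Concentration-response in HepaRG: 48 h dosing, 0.5% DMSO, highest level 100 uM. GADD45G expression by qRT-PCR, normalised to endogenous controls; bidirectional fit to DMSO.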

[3] = read-out: Glutamate-cysteine ligase regulatory (GCLM), GCLM (gene 2730); experiment: LTEA_HepaRG_GCLM: Life Technologies and Expression Analysis (LTEA) Assay for Glutamate-cysteine ligase regulatory (GCLM) using HepaRG (AID 2283500)
Procedure, shortened: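 Endpoint is GCLM transcript level by qRT-PCR, normalized to three housekeeping genes, after 48 h chemical exposure of human HepaRG cells (0.5% DMSO vehicle, top 100 uM, half-log dilutions). Fitting was bidirectional relative to DMSO.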

[4] = read-out: Glutathione S-transferase M3 (GSTM3), GSTM3 (gene 2947); experiment: LTEA_HepaRG_GSTM3: Life Technologies and Expression Analysis (LTEA) Assay for Glutathione S-transferase M3 (GSTM3) using HepaRG (AID 2283501)
Procedure, shortened: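 Expression of GSTM3 is determined by qRT-PCR in human liver HepaRG cells treated 48 h with an 8-point half-log range from 100 uM in 0.5% DMSO.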

[5] = read-out: Heat shock 70 kDa protein 1 (HSPA1A), gene 3303; experiment: LTEA_HepaRG_HSPA1A: Life Technologies and Expression Analysis (LTEA) Assay for Heat shock 70 kDa protein 1 (HSPA1A) using HepaRG (AID 2283502)
Procedure, shortened: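 Cells were plated and cultured for 48 h, then switched to serum-free induction medium. Chemicals were added at eight half-log concentrations up to 100 uM for 48 h. RNA was then isolated and HSPA1A measured by qRT-PCR with bidirectional curve fitting against DMSO.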

[6] = read-out: Hypoxia-inducible factor 1-alpha (Homo sapiens) (UniProt Q16665); experiment: LTEA_HepaRG_HIF1A: Life Technologies and Expression Analysis (LTEA) Assay for Hypoxia-inducible factor 1 (HIF1A) Trancription factor using HepaRG (AID 2283503)
Procedure, shortened: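 HIF1A transcript level read by qRT-PCR (ACTB, GAPDH, POLR2A normalization) after 48 h chemical exposure of HepaRG cultures. Eight half-log concentrations, top 100 uM, 0.5% DMSO vehicle, duplicates; bidirectional curve fit against DMSO baseline.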

[7] = read-out: 3-Hydroxy-3-Methylglutaryl-CoA Synthase 2 (HMGCS2), HMGCS2 (gene 3158); experiment: LTEA_HepaRG_HMGCS2: Life Technologies and Expression Analysis (LTEA) Assay for 3-Hydroxy-3-Methylglutaryl-CoA Synthase 2 (HMGCS2) using HepaRG (AID 2283504)
Procedure, shortened: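 This steatosis marker was read as HMGCS2 mRNA change in HepaRG cells treated 48 h with up to 100 uM chemical. Normalisation used housekeeping genes; activity in either direction was fitted relative to 0.5% DMSO vehicle.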

HGF (gene 3082) = experiment: LTEA_HepaRG_HGF: Life Technologies and Expression Analysis (LTEA) Assay for Hepatocyte Growth Facto (HGF) using HepaRG (AID 2283505)
Procedure, shortened: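 Using HepaRG monolayers kept in 0.5% DMSO, chemicals were tested in duplicate over eight half-log concentrations from 100 uM for 48 h. Endpoint: HGF mRNA change relative to DMSO, normalized to ACTB/GAPDH/POLR2A.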

[8] = read-out: Insulin Like Growth Factor 1 (IGF1), IGF1 (gene 3479); experiment: LTEA_HepaRG_IGF1: Life Technologies and Expression Analysis (LTEA) Assay for Insulin Like Growth Factor 1 (IGF1) using HepaRG (AID 2283506)
Procedure, shortened: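 Cells are thawed, plated and cultured 48 h, then exposed in duplicate to chemical (highest 100 uM, half-log steps, 0.5% DMSO) for another 48 h. Total RNA is analysed by Fluidigm qRT-PCR for IGF1 expression relative to vehicle.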

[9] = read-out: Intercellular Adhesion Molecule 1 (ICAM1), ICAM1 (gene 3383); experiment: LTEA_HepaRG_ICAM1: Life Technologies and Expression Analysis (LTEA) Assay for Intercellular Adhesion Molecule 1 (ICAM1) using HepaRG (AID 2283507)
Procedure, shortened: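 Using the human liver line HepaRG, compounds are tested in duplicate over 48 h at concentrations up to 100 uM. Expression is determined by TaqMan qRT-PCR, normalized to endogenous controls, and analysed relative to 0.5% DMSO vehicle.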

[10] = read-out: Insulin-like growth factor-binding protein 1 (IGFBP1), IGFBP1 (gene 3484); experiment: LTEA_HepaRG_IGFBP1: Life Technologies and Expression Analysis (LTEA) Assay for Insulin-like growth factor-binding protein 1 (IGFBP1) using HepaRG (AID 2283508)
Procedure, shortened: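 HepaRG, 48 h, 8 conc. (max 100 uM, half-log), duplicates, 0.5% DMSO. Readout: TaqMan qRT-PCR, ACTB/GAPDH/POLR2A normalisation. Fit: bidirectional vs DMSO.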

[11] = read-out: Interleukin 6 (IL6), IL6 (gene 3569); experiment: LTEA_HepaRG_IL6: Life Technologies and Expression Analysis (LTEA) Assay for Interleukin 6 (IL6) using HepaRG (AID 2283509)
Procedure, shortened: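 qRT-PCR read-out of IL6 transcript, normalized to three housekeeping genes, after 48 h chemical exposure of HepaRG cells; 8-point half-log series, top 100 uM, 0.5% DMSO vehicle. Bidirectional curve fitting against DMSO baseline.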

[12] = read-out: Potassium channel subfamily K member 1 (KCNK1), KCNK1 (gene 3775); experiment: LTEA_HepaRG_KCNK1: Life Technologies and Expression Analysis (LTEA) Assay for Potassium channel subfamily K member 1 (KCNK1) using HepaRG (AID 2283511)
Procedure, shortened: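 HepaRG, 48 h exposure, 8-pt half-log series top 100 uM, 0.5% DMSO vehicle, duplicates. Readout: KCNK1 transcript by qRT-PCR (Fluidigm array), housekeeping-normalized; bidirectional curve fit relative to DMSO baseline.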

[13] = read-out: JUN Transcription Factor, JUN (gene 3725); experiment: LTEA_HepaRG_JUN: Life Technologies and Expression Analysis (LTEA) Assay for JUN Transcription Factor using HepaRG (AID 2283513)
Procedure, shortened: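 Read-out is JUN transcript level by TaqMan qRT-PCR, normalized to ACTB, GAPDH and POLR2A, after 48 h chemical treatment of HepaRG cells. Concentration-response spanned eight half-log points up to 100 uM in 0.5% DMSO.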

[14] = read-out: Lipase C (LIPC), LIPC (gene 3990); experiment: LTEA_HepaRG_LIPC: Life Technologies and Expression Analysis (LTEA) Assay for Lipase C (LIPC) using HepaRG (AID 2283514)
Procedure, shortened: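 HepaRG, 48 h exposure, 8-pt half-log series from 100 uM in 0.5% DMSO, duplicates. Readout: LIPC mRNA by Fluidigm qRT-PCR, housekeeping-normalized (ACTB/GAPDH/POLR2A). Gain or loss fitted bidirectionally against DMSO baseline.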

[15] = read-out: Lipoprotein lipase (LPL), LPL (gene 4023); experiment: LTEA_HepaRG_LPL: Life Technologies and Expression Analysis (LTEA) Assay for Lipoprotein lipase (LPL) using HepaRG (AID 2283515)
Procedure, shortened: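 HepaRG, 48 h exposure, 8-pt half-log dilutions from 100 uM, 0.5% DMSO vehicle, duplicates; qRT-PCR (Fluidigm array) of LPL mRNA vs housekeeping genes; bidirectional curve fit relative to DMSO baseline.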

[16] = read-out: matrix metalloproteinase-10 (MMP10), MMP10 (gene 4319); experiment: LTEA_HepaRG_MMP10: Life Technologies and Expression Analysis (LTEA) Assay for matrix metalloproteinase-10 (MMP10) using HepaRG (AID 2283517)
Procedure, shortened: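 Transcript levels come from Fluidigm qRT-PCR normalized to three housekeeping genes, with curves fitted bidirectionally against 0.5% DMSO. Human HepaRG cells were dosed for 48 hours at concentrations up to 100 uM.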

[17] = read-out: Interleukin 6 Receptor (IL6R), IL6R (gene 3570); experiment: LTEA_HepaRG_IL6R: Life Technologies and Expression Analysis (LTEA) Assay for Interleukin 6 Receptor (IL6R) using HepaRG (AID 2283510);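 on AC50: differentiated human HepaRG liver cells in serum-free induction medium; TaqMan qRT-PCR signal normalized to ACTB GAPDH and POLR2A housekeeping genes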
Procedure, shortened: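 Cells were thawed, plated and cultured 48 h, then medium was changed to serum-free induction medium. Chemicals were added in duplicate (100 uM top, half-log steps, 0.5% DMSO) for 48 h. Lysates were analyzed by qRT-PCR for IL6R expression.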

[18] = read-out: Keratin 19 (KRT19), KRT19 (gene 3880); experiment: LTEA_HepaRG_KRT19: Life Technologies and Expression Analysis (LTEA) Assay for Keratin 19 (KRT19) using HepaRG (AID 2283512)
Procedure, shortened: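 Readout is qRT-PCR of KRT19 mRNA, normalized to ACTB, GAPDH and POLR2A, from HepaRG cells treated 48 h with eight-point half-log dilutions topping at 100 uM. Activity in either direction is scored relative to 0.5% DMSO vehicle.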

[19] = read-out: MicroRNA 122 (MIR122), gene 406906; experiment: LTEA_HepaRG_MIR122: Life Technologies and Expression Analysis (LTEA) Assay for MicroRNA 122 (MIR122) using HepaRG (AID 2283516); further: the transcript read is the microRNA miR-122
Procedure, shortened: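 Human liver HepaRG cultures receive test chemicals for 48 h at eight half-log concentrations from 100 uM. Expression is quantified by qRT-PCR with ACTB/GAPDH/POLR2A normalization and fitted bidirectionally against 0.5% DMSO.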

Measured: AC50

Hypoxia-inducible factor 1-alpha (Homo sapiens), sequence (Q16665 whole entry, looked up): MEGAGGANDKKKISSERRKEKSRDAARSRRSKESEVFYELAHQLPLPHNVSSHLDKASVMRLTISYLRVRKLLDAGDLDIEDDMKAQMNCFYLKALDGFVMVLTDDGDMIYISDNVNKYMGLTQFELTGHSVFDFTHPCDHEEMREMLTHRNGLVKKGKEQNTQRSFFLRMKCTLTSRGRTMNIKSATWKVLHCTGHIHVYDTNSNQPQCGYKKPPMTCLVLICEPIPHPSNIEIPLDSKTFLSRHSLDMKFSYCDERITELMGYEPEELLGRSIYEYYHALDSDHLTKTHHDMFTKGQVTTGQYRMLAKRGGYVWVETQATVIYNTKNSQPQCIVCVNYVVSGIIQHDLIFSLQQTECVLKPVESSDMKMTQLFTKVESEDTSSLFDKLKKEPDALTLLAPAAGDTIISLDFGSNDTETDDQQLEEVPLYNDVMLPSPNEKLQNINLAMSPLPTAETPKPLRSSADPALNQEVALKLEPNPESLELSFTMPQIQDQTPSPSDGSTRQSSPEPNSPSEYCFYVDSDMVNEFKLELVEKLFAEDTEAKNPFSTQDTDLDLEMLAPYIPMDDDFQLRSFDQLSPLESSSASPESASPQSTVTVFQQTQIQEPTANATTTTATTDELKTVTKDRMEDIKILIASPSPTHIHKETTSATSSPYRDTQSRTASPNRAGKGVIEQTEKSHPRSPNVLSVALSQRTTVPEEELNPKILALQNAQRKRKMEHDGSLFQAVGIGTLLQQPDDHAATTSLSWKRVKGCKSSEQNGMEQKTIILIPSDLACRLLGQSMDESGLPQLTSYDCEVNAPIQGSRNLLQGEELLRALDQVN

CCCOc1sc(C(=O)N2CCC(c3cc(CN)ccc3F)CC2)c(C)c1Br
inactive: [1] | [2] | [3] | [4] | [5] | [6] | [7] | HGF (gene 3082) | [8] | [9] | [10] | [11] | [12] | [13] | [14] | [15] | [16]

N#C[C@@H]1CC(F)(F)CN1C(=O)CNC1CC2CCC(C1)N2c1ncccn1 (some centres undefined)
inactive: [1] | [2] | [3] | [4] | [5] | [7] | HGF (gene 3082) | [8] | [9] | [10] | [11] | [17] | [12] | [13] | [14] | [15] | [16]

CN1CCN(c2ccccc2/C=C2\SCCN(c3ccc(Cl)c(Cl)c3)C2=O)CC1
active: [5] 71.9 µM | [7] 60.3 µM | [8] 12 µM | [9] 98.9 µM | [10] 60.9 µM | [11] 92.2 µM | [17] 50 µM | [12] 59.5 µM | [18] 12.4 µM | [13] 75.5 µM | [15] 84.9 µM | [19] 94.1 µM | [16] 93.9 µM
inactive: [1] | [2] | [3] | [4] | HGF (gene 3082) | [14]

Cc1oc(-c2ccccc2)nc1CCOc1ccc(C[C@H](Nc2ccccc2C(=O)c2ccccc2)C(=O)O)cc1
inactive: [3] | [14] | [15]
active: [1] 64 µM | [2] 0.0219 µM | [4] 27.9 µM | [5] 16.2 µM | [6] 30.8 µM | [7] 22.8 µM | HGF (gene 3082) 15.8 µM | [8] 12.4 µM | [9] 26.8 µM | [10] 30.9 µM | [11] 26.3 µM | [17] 30.6 µM | [12] 15.8 µM | [18] 13.2 µM | [13] 16.5 µM | [16] 25 µM

CCCCC(CC)COC(=O)CCCCC(=O)OCc1ccccc1 (centres undefined)
inactive: [1] | [2] | [3] | [4] | [5] | [7] | HGF (gene 3082) | [8] | [9] | [10] | [11] | [17] | [12] | [13] | [14] | [15] | [16]

CCCCCCCCCCCCCCCS(=O)(=O)Oc1ccccc1
active: [8] 27.5 µM
inactive: [1] | [2] | [3] | [4] | [5] | [7] | HGF (gene 3082) | [9] | [10] | [11] | [17] | [12] | [13] | [14] | [15] | [16]

OCCC(F)(F)C(F)(F)C(F)(F)C(F)(F)C(F)(F)C(F)(F)F
inactive: [1] | [2] | [3] | [4] | [5] | [7] | HGF (gene 3082) | [8] | [9] | [10] | [11] | [17] | [12] | [18] | [13] | [14] | [15] | [16]
